Results published in the supplement of paper PMC4723716.
± gives the uncertainty stated by the source. Whole data set: some 9,900 compounds, median “viability index relative to DMSO control” near 1, cut for the lowest 2% near 0.85. Shown is part of a subset that was picked to be rich in the lowest values.

System: Plasmodium falciparum NF54 stage V gametocytes
Assay: viability index relative to DMSO control (fraction); higher = less gametocyte killing
Conditions: 2.5 µM, incubation time: 72 h
Outline: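 In 1,536-well plates, 10 µl of serum-free medium holding P. falciparum NF54 stage V gametocytes (0.75% gametocytemia, 1.25% hematocrit) received compound at 2.5 µM for 72 hr at 37°C in low oxygen. After one to two hours with 3 µl of 2.5 µM MitoTracker Red CMXRos containing 0.13% saponin, red particles of 20–70 µm2 were counted in a single field per well. Viability index is reported as the particle count over the plate mean of wells treated with solvent only.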

[1] = library set: Broad Institute DOS
[2] = library set: Broad Institute Blood Stage

SMILES | viability index [1] | viability index [2]
Cc1ccccc1-c1ccc([C@@H]2[C@@H]3CN(Cc4cocn4)C[C@H]2N3)cc1 | 0.949 ± 0.05 | –
COc1ccc(S(=O)(=O)Nc2ccc3c(c2)CC(=O)N([C@@H](C)CO)C[C@@H](C)[C@H](CN(C)C(=O)Nc2c(C)noc2C)O3)cc1 | 0.986 ± 0.019 | –
O=C(C[C@H]1CC[C@@H](NC(=O)Nc2ccc(C(F)(F)F)cc2)[C@H](CO)O1)NCc1cccc(F)c1 | 0.953 ± 0.14 | –
C[C@H](CO)N1C[C@H](C)[C@H](CN(C)C(=O)C2CCCCC2)Oc2ncc(C#Cc3cccc(F)c3)cc2C1=O | – | 0.62 ± 0.074
CO[C@@H]1CN(C)C(=O)c2cc(NC(=O)Nc3cc(F)ccc3F)ccc2OC[C@H](C)NC[C@H]1C | 1.022 ± 0.01 | –
O=C(c1cccc(F)c1)N1CC(=O)N2[C@H](CO)[C@H](c3ccc(-c4cccnc4)cc3)[C@H]2C1 | – | 0.771 ± 0.058
CO[C@H]1CN(C)C(=O)c2cc(NC(=O)NC(C)C)ccc2OC[C@@H](C)N(C(=O)CN(C)C)C[C@H]1C | 1.03 ± 0.043 | –
O=C(O)C[C@H]1C[C@H]2c3cc(NC(=O)Nc4ccc(C(F)(F)F)cc4)ccc3O[C@H]2[C@@H](CO)O1 | 1.06 ± 0.041 | –
CO[C@H]1CN(C)C(=O)c2cc(NC(=O)c3cnccn3)ccc2OC[C@H](C)NC[C@H]1C | 1.09 ± 0.041 | –
O=C(Nc1cccc(F)c1)N1CCCCN2[C@H](C1)[C@@H](c1ccc(C#Cc3cccnc3)cc1)[C@@H]2CO | 0.81 ± 0.05 | –
C[C@@H]1CN([C@@H](C)CO)C(=O)c2ccccc2-c2ccccc2CO[C@H]1CN(C)Cc1ccccc1C(F)(F)F | 0.883 ± 0.044 | –
Cc1cc(C(=O)Nc2ccc3c(c2)C(=O)N(C)[C@H]2CC[C@H](CC(=O)O)O[C@@H]2CO3)no1 | 0.927 ± 0.12 | –
C[C@@H]1CN([C@@H](C)CO)C(=O)c2cc(NS(=O)(=O)c3cn(C)cn3)ccc2O[C@H]1CN(C)S(=O)(=O)c1ccc(F)cc1 | 1.06 ± 0.038 | –
COc1cccc(-c2cccc(-c3nc(C(=O)NCc4ccc(Oc5ccccc5)cc4)cc4c3[C@@H](CCO)N(S(=O)C(C)(C)C)C4)c2)c1 (stereo partly drawn) | – | 0.799 ± 0.032
O=C(Nc1ccccc1)N1C[C@@H]2N[C@H](C1)[C@@H]2c1ccc(-c2ccccc2F)cc1 | 1.03 ± 0.08 | –
C[C@H]1CN([C@@H](C)CO)C(=O)c2cc(/C=C/c3ccccc3)cnc2O[C@@H]1CN(C)S(=O)(=O)c1ccccc1F | 1.03 ± 0.082 | –
CN(C[C@H]1[C@@H](c2ccc(C3=CCCC3)cc2)[C@@H](CO)N1CCC(F)(F)F)S(C)(=O)=O | 1.02 ± 0.046 | –
C[C@H]1CN([C@@H](C)CO)C(=O)c2ccccc2-c2ccccc2CO[C@H]1CN(C)C(=O)Nc1cccc(Cl)c1Cl | 0.9208 ± 0.0078 | –
Cc1cccc(S(=O)(=O)N2CC[C@H]3[C@H](CO)Nc4ccc(-c5ccccc5F)cc4[C@H]32)c1 | 1.08 ± 0.023 | –
C/C=C/c1ccc([C@@H]2[C@@H]3CN(S(=O)(=O)c4ccccc4F)C[C@H]2N3)cc1 | 0.904 ± 0.016 | –
